Test results reported in PubChem BioAssay.
The source made the active and inactive calls.

Assays:
[1] = system: Plasmodium falciparum Sir2 (PF13_0152, Sir2A); test: Plasmodium falciparum Sir2A binding compounds – biochemical, small-molecule microarray, 635 nm fluorescence, primary screen (AID 1098); details: fluorescence 635 nm, higher = more signal;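 further: score merges spot fluorescence intensity with its signal-to-noise ratio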
[2] = probe aDKK1 binding to arrayed compounds – biochemical, biotinylated probe, 635/667 nm fluorescence, primary screen (AID 1099); details: small-molecule microarray, higher = more signal;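 further: score merges 667nm spot fluorescence with signal to noise across triplicate slides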
[3] = probe aCHRDL2 binding to arrayed compounds – biochemical, biotinylated probe, 635/667 nm fluorescence, primary screen (AID 1100); details: small-molecule microarray, higher = more signal
[4] = change in splice reporter luminescence, either direction, cell-based, HEK293, spliceosome inhibition project, primary screen (AID 1101); details: HEK293 splicing luciferase reporter, 24 h, higher = more signal, called active from +8 up or from −8 down;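 further: HEK293 cells carrying a splicing-competent luciferase reporter gene; test concentration not given here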
[5] = target: Fibroblast growth factor 10 (Homo sapiens) (UniProt O15520); test: compounds binding fibroblast growth factor 10 – biochemical, small-molecule microarray, 635 nm fluorescence, primary screen (AID 1102); details: FGF10 binding, fluorescence 635 nm, higher = more signal
[6] = system: glycogen synthase kinase-3 (GSK3A per assay name; protocol says GSK3B); test: compounds binding glycogen synthase kinase-3 – biochemical, small-molecule microarray, 635 nm fluorescence, GSK3A, primary screen (AID 1103); details: fluorescence 635 nm, higher = more signal; further: the record names both GSK3A and GSK3B
[7] = target: Epidermal growth factor receptor (Homo sapiens) (UniProt P00533); test: compounds binding epidermal growth factor receptor – biochemical, small-molecule microarray, 635 nm fluorescence, primary screen (AID 1104); details: EGFR binding, higher = more signal;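 further: score merges 667 nm emission intensity with spot signal to noise over triplicate slides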
[8] = target: Follistatin-related protein 3 (Homo sapiens) (UniProt O95633); test: compounds binding follistatin-related protein 3 – biochemical, small-molecule microarray, 635 nm fluorescence, primary screen (AID 1105); details: FSTL3 binding, higher = more signal;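 further: score merges emission near 667 nm and signal to noise per printed spot across three slides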
[9] = target: Dickkopf-related protein 1 (Homo sapiens) (UniProt O94907); test: small molecules binding DKK1 protein – biochemical, small-molecule microarray, 635 nm fluorescence scan, primary screen (AID 1106); details: higher = more signal;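 further: score merges emission near 667 nm with signal to noise over three replicate slides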
[10] = system: Inhibin beta A chain (activin A); test: small molecules binding activin A – biochemical, small-molecule microarray, 635 nm fluorescence scan, primary screen (AID 1107); details: INHBA, higher = more signal;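 further: mouse activin A protein probed at 4.33 µg/mL on printed slides; score merges bound-protein fluorescence near 667 nm with spot signal-to-noise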
[11] = system: Human papillomavirus type 1a protein E7 (residues 44-93); test: small molecules binding HPV E7 44-93 – biochemical, small-molecule microarray, residues 44-93, 635 nm fluorescence, primary screen (AID 1108); details: fluorescence 635 nm, higher = more signal;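 further: E7 fragment applied at 1 µg/mL in TBST for 1 h at 4 C; score combines spot fluorescence with its signal to noise ratio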
[12] = hepatitis C replication reporter changes, two-sided – Huh7 cells, luciferase reporter, HCV replication inhibitor project, primary screen (AID 1109); details: Huh7 HCV replicon luciferase reporter, 48 h; higher = more signal;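 further: huh7 hepatoma cells harbouring a luciferase neomycin HCV replicon reporter; luciferase luminescence as measure of HCV replicon replication; test concentration not given here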
[13] = target: Left-right determination factor 2 (Homo sapiens) (UniProt O00292); test: small molecules binding LEFTY2 protein – biochemical, small-molecule microarray, 635 nm fluorescence scan, primary screen (AID 1110); details: higher = more signal
[14] = target: Calmodulin-1 (Homo sapiens) (UniProt P0DP23); test: small molecules binding calmodulin-1 with EGTA – biochemical, small-molecule microarray, Cy5-labelled CALM1, profiling panel (AID 1111); details: Cy5-CALM1 binding fluorescence, higher = more signal;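 further: labelled calmodulin applied in Tris saline Tween buffer holding calcium plus EGTA and DTT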
[15] = target: Calmodulin-1 (Homo sapiens) (UniProt P0DP23); test: small molecules binding Ca-loaded calmodulin-1 – biochemical, small-molecule microarray, Cy5-labelled CALM1, plus calcium, artefact control for SMM control-protein annotation, profiling panel (AID 1112); details: Cy5-CALM1 binding fluorescence, higher = more signal;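 further: score merges spot fluorescence with signal to noise from triplicate slides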
[16] = probe aWnt5a binding to arrayed compounds – biochemical, biotinylated probe, 635/667 nm fluorescence, primary screen (AID 1113); details: small-molecule microarray, higher = more signal;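 further: score merges 667 nm fluorescence intensity with signal-to-noise per printed feature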
[17] = probe aShh binding to arrayed compounds – biochemical, biotinylated probe, 635/667 nm fluorescence, primary screen (AID 1114); details: small-molecule microarray, higher = more signal;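 further: probe is biotin-labelled aShh protein from a stem cell growth factor screen; measures binding of labelled protein to compounds printed on the slide; score merges feature fluorescence at 667 nm with signal-to-noise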
[18] = probe aNog binding to arrayed compounds – biochemical, biotinylated probe, 635/667 nm fluorescence, primary screen (AID 1115); details: small-molecule microarray, higher = more signal;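 further: probe is biotinylated aNog protein used at 0.15 µg/mL for 1 h at 4 C; z-score combines 667 nm fluorescence of each spot with its signal to noise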
[19] = target: Torsin-1A-interacting protein 1 (Homo sapiens) (UniProt Q5JTV8); test: compound microarray binding of lysate hLAP1 – cell lysate, small-molecule microarray, COS7 lysate, 635/667 nm fluorescence, primary screen (AID 1116); details: 635 nm fluorescence, higher = more signal
[20] = target: Alpha-bungarotoxin (Bungarus multicinctus) (UniProt P60615); test: compounds binding labelled alpha-BTX control protein – biochemical, small-molecule microarray, Alexa647 label, 635/667 nm fluorescence, artefact control for SMM control protein annotation, profiling panel (AID 1117); details: alpha-BTX-A647 binding fluorescence, higher = more signal
Sequence of Alpha-bungarotoxin (Bungarus multicinctus) (P60615 whole entry, looked up): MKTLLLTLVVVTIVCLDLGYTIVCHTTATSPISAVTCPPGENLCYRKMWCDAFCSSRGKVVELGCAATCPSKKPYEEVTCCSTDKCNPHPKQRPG

Sequence of Fibroblast growth factor 10 (Homo sapiens) (O15520 whole entry, looked up): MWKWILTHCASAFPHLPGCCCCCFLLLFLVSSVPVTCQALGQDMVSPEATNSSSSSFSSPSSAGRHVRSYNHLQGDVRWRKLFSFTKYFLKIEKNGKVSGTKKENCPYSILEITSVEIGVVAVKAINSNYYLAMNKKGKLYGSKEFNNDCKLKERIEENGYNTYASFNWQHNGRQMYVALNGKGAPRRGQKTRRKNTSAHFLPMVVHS
Sequence of Epidermal growth factor receptor (Homo sapiens) (P00533 whole entry, looked up): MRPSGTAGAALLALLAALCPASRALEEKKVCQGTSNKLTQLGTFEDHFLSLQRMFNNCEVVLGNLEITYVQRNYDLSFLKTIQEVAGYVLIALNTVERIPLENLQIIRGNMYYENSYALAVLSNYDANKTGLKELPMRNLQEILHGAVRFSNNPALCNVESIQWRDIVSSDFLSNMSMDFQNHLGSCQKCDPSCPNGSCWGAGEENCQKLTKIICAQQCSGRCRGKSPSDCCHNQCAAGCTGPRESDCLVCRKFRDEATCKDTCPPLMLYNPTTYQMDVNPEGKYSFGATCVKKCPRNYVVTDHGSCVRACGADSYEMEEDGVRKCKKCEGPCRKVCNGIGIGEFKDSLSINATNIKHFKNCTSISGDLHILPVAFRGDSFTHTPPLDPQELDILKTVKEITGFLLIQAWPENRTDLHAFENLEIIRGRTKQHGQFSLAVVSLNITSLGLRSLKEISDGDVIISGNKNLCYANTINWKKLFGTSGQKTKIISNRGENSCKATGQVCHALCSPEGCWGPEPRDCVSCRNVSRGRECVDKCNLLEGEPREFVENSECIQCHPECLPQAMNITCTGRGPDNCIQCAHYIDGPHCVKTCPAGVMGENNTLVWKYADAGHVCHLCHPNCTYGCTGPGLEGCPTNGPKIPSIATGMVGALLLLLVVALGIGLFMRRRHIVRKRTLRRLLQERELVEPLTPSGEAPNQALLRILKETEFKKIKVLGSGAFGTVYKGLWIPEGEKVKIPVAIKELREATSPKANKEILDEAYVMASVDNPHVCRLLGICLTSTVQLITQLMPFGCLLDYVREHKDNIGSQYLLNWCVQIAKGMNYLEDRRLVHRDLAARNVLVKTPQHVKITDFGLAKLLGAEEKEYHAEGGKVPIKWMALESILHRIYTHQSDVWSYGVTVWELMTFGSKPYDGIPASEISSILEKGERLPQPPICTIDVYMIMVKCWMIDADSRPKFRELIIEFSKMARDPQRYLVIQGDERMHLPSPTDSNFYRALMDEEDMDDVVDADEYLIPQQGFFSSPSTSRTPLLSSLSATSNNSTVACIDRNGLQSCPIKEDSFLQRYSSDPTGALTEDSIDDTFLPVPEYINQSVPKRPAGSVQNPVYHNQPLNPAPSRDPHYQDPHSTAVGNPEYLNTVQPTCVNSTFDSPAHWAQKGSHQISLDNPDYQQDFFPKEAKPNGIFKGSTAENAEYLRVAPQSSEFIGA
Sequence of Follistatin-related protein 3 (Homo sapiens) (O95633 whole entry, looked up): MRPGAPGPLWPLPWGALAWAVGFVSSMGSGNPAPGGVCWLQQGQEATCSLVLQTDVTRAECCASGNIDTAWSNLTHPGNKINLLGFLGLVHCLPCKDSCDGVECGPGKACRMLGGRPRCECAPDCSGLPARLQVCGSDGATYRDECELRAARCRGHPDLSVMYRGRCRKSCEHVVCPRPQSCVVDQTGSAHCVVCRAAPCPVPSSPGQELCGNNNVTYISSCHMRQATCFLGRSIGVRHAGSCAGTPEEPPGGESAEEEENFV
Sequence of Torsin-1A-interacting protein 1 (Homo sapiens) (Q5JTV8 whole entry, looked up): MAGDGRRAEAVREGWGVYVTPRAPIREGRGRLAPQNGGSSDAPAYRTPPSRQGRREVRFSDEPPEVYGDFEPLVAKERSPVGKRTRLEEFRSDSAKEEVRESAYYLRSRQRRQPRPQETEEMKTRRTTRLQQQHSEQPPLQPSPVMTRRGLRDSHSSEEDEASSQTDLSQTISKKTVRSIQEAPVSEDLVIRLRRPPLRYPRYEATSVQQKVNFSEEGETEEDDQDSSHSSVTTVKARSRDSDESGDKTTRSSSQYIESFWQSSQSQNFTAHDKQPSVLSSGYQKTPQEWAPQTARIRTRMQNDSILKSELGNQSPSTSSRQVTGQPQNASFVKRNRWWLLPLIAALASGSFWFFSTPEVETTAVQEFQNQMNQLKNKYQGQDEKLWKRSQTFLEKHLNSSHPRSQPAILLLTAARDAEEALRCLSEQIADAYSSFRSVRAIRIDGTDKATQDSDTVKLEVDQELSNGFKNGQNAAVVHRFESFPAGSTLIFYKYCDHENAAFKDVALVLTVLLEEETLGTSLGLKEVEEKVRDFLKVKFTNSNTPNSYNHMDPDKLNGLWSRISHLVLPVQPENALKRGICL
Sequence of Left-right determination factor 2 (Homo sapiens) (O00292 whole entry, looked up): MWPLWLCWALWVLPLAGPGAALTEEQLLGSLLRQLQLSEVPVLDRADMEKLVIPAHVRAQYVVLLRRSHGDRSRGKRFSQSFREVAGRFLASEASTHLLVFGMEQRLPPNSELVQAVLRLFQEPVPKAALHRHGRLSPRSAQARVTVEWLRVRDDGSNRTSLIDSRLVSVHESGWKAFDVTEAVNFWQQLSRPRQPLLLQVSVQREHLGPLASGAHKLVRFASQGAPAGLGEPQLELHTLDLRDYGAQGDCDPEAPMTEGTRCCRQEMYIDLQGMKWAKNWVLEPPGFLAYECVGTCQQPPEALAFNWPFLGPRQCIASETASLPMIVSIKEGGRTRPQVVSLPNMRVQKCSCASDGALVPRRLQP
Sequence of Dickkopf-related protein 1 (Homo sapiens) (O94907 whole entry, looked up): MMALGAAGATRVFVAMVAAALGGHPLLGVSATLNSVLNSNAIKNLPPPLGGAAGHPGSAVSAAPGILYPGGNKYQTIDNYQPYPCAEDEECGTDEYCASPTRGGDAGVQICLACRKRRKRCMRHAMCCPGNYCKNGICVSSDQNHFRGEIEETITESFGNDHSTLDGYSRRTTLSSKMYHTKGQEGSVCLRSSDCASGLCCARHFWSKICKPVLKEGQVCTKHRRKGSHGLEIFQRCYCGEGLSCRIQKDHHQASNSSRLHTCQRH

Row | SMILES | composite z-score [1] | composite z-score [2] | composite z-score [3] | z-score [4] | composite z-score [5] | composite z-score [6] | composite z-score [7] | composite z-score [8] | composite z-score [9] | composite z-score [10] | composite z-score [11] | z-score [12] | composite z-score [13] | composite z-score [14] | composite z-score [15] | composite z-score [16] | composite z-score [17] | composite z-score [18] | composite z-score [19] | composite z-score [20]
1 | COCCOC(=O)N1C(=O)[C@@]2(c3cc(C#CCC(C(=O)OC)C(=O)OC)ccc31)[C@H](c1ccc(OCCO)cc1)N1[C@H](c3ccccc3)[C@H](c3ccccc3)OC(=O)[C@H]1[C@@H]2C(=O)NC[C@H](O)c1ccccc1 | 1.52 | -0.405 | -0.189 | 0.0782 (inactive) | 1.5 | 1.3 | 0.586 | 1.29 | 0.356 | 0.094 | 0.958 | -1.71 | 0.59 | 1.09 | -0.518 | -0.17 | -0.291 | -0.202 | 0.402 | 1.18
2 | COCCCNC(=O)[C@@]1(Sc2ccc(C)cc2)CC(=O)N(Cc2ccccc2)[C@@H]1c1ccc(CO)cc1 | 1.54 | 0.0112 | 0.144 | -0.74 (inactive) | -0.342 | -0.21 | -0.58 | -0.702 | -0.344 | -0.29 | 0.0655 | -1.29 | -0.993 | -0.488 | -0.58 | -0.0221 | -0.0324 | 0.336 | -0.36 | -0.941
3 | OCCCc1cc[n+](Cc2cccc(OC(F)(F)F)c2)cc1 | 1.67 | 0.237 | 0.526 | -0.109 (inactive) | 0.0895 | 0.873 | 0.0648 | 1.03 | 0.346 | 1.14 | 1.47 | 0.242 | 0.208 | 0.66 | 0.56 | -0.0758 | 0.199 | 0.134 | 0.925 | 0.718
4 | CCN(CC)c1ccc(N2CC=CC34O[C@@H]5C=CCCOC(=O)C5[C@H]3C(=O)N(CCCO)[C@@H]4C2=O)cc1 (stereo not given in full) | -1.99 | -0.404 | -0.373 | -0.542 (inactive) | -0.344 | -0.0608 | -0.365 | -0.0243 | -0.174 | 1.5 | -0.591 | 0.0997 | 0.0606 | -0.409 | -0.977 | -0.176 | -0.294 | -0.288 | -0.273 | -1.17
5 | NC(=O)[C@]1(Cc2ccccc2)N=C(c2ccc(OCCCO)cc2)O[C@@H]1c1ccccc1 | 0.647 | 1.2 | 0.751 | -0.072 (inactive) | 0.61 | 0.0914 | -0.722 | -0.144 | -0.109 | 0.558 | 1.33 | -0.772 | -1.02 | 1.35 | 0.744 | -0.0398 | 0.409 | 1.42 | 1.51 | 1.23
6 | C=C(C(=O)CC[C@H](OC(=O)c1cccnc1)c1ccccc1OCCO)C(C)C | 1.14 | -0.109 | -0.0641 | 3.21 (inactive) | 1.56 | 0.98 | 1.25 | 1.13 | 0.962 | 1.11 | 1.05 | -2.71 | 0.753 | -0.62 | -1.24 | 0.121 | -0.0035 | -0.176 | 1.99 | 0.892
7 | COC(=O)[C@@]1(Cc2ccc(OC)cc2)[C@H]2c3cc(C(=O)N(C)C)n(CCSCCO)c3C[C@H]2CN1C(=O)c1ccccc1 | 0.403 | 1.14 | 1.16 | -2.69 (inactive) | 0.448 | 0.528 | -0.263 | 0.413 | -0.796 | 0.737 | 1.39 | -1.41 | -0.675 | 2.02 | 0.954 | 0.149 | 0.234 | -0.553 | 0.904 | 0.569
8 | Cc1ccc(S[C@]2(C(=O)NCCCN(C)C)CC(=O)N(C(C)C)[C@@H]2c2ccc(CO)cc2I)cc1 | 1.37 | 0.17 | 0.789 | -1.44 (inactive) | -0.238 | -0.627 | -0.228 | -0.137 | -0.827 | 1.1 | -0.257 | -2.53 | -0.829 | 0.314 | 0.344 | -0.0748 | -0.0035 | -0.487 | 0.309 | 0.397
